{
  "source": "the supplement of paper PMC3334620",
  "note": "In all, about 33,000 sequences were measured (“E-score (-0.5 to 0.5)”: median about -0.043, highest 2% from about 0.37 on). The list comes from a sample in which the highest values are over-represented; it also holds similar and randomly drawn sequences.",
  "data": [
    {"molecular_target": "T1, Upc2 (UniProt Q12151)", "T1 sequence": "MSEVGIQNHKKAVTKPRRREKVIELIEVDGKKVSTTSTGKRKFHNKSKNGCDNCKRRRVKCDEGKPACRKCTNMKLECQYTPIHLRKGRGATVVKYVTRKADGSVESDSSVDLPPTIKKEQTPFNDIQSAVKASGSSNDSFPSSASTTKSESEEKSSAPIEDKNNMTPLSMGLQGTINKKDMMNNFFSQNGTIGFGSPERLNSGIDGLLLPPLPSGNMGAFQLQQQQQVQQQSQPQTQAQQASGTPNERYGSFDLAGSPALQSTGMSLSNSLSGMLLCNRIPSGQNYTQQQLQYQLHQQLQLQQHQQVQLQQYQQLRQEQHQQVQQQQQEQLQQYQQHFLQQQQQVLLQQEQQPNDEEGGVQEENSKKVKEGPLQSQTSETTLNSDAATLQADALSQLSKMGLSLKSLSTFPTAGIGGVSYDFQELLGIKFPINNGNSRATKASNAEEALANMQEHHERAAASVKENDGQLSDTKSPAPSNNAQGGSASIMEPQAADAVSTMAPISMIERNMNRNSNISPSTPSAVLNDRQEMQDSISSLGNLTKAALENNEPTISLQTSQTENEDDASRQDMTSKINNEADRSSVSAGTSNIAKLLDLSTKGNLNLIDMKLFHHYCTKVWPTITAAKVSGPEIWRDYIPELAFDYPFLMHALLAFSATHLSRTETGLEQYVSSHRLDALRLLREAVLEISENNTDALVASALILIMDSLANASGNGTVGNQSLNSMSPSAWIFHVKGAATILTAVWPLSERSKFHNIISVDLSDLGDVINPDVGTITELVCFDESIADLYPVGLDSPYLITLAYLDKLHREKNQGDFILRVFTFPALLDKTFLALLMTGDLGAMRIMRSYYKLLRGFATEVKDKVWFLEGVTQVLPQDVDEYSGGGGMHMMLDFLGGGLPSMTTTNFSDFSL", "assay": "PBM E-score (8-mer binding enrichment) (E-score (-0.5 to 0.5)); higher = stronger / more preferred TF binding", "details": "protein concentration: 200 nM; construct: GST-full length", "procedure": "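Universal 'all 10-mer' protein binding microarrays (Agilent AMADID 015681) probed with GST-tagged S. cerevisiae TFs (full-length or DBD) made by in vitro transcription/translation (PURExpress), about 100-200 nM. Bound TF was detected with fluorescent anti-GST. Each ungapped 8-mer (which stands for itself and its reverse complement) is scored by the PBM enrichment score (E-score), a modified Wilcoxon-Mann-Whitney statistic from -0.5 to +0.5, computed with the Universal PBM Analysis Suite. Scale: above 0.35 generally sequence-specific binding.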", "values": [
      {"sequence": "CGCTCGGA", "PBM E-score": 0.163},
      {"sequence": "AGTATACT", "PBM E-score": 0.242},
      {"sequence": "CTAGACCA", "PBM E-score": -0.217},
      {"sequence": "GCGTTTCC", "PBM E-score": 0.0493},
      {"sequence": "ACGTTTAC", "PBM E-score": 0.369},
      {"sequence": "ATTCACGA", "PBM E-score": 0.0672},
      {"sequence": "GAAAACGA", "PBM E-score": 0.263},
      {"sequence": "AAAGAGGT", "PBM E-score": -0.182},
      {"sequence": "CGTACCCC", "PBM E-score": 0.391},
      {"sequence": "CTTAACGA", "PBM E-score": 0.464},
      {"sequence": "GATACGAC", "PBM E-score": 0.468},
      {"sequence": "CTCTCCTA", "PBM E-score": 0.0887},
      {"sequence": "ATTGTACA", "PBM E-score": -0.0603},
      {"sequence": "GAGTACAA", "PBM E-score": -0.0557},
      {"sequence": "CCGAGCTA", "PBM E-score": 0.0202},
      {"sequence": "CTACGATA", "PBM E-score": 0.31},
      {"sequence": "ACTAGATG", "PBM E-score": -0.122},
      {"sequence": "AGAACGAT", "PBM E-score": 0.342},
      {"sequence": "ATCCCGTG", "PBM E-score": 0.0975},
      {"sequence": "GCGCTCCA", "PBM E-score": -0.195},
      {"sequence": "ACGAAACC", "PBM E-score": 0.267},
      {"sequence": "AGGTGCTG", "PBM E-score": -0.387},
      {"sequence": "GATTCACC", "PBM E-score": -0.129},
      {"sequence": "CCAACGAC", "PBM E-score": 0.0191},
      {"sequence": "CATGGGGC", "PBM E-score": -0.34},
      {"sequence": "CAGGGTAA", "PBM E-score": -0.14},
      {"sequence": "CCCCAACG", "PBM E-score": -0.107},
      {"sequence": "CACAGTGA", "PBM E-score": -0.0917},
      {"sequence": "CATTTTTC", "PBM E-score": 0.0327},
      {"sequence": "CGGCGCTC", "PBM E-score": 0.16},
      {"sequence": "CAGAAAGA", "PBM E-score": -0.00388},
      {"sequence": "CTTAGCGC", "PBM E-score": 0.126},
      {"sequence": "CGTAAATC", "PBM E-score": 0.352},
      {"sequence": "GACGTTCA", "PBM E-score": 0.0943},
      {"sequence": "CGAACAAA", "PBM E-score": 0.183},
      {"sequence": "CGTTTAGC", "PBM E-score": 0.48},
      {"sequence": "AACGTCGT", "PBM E-score": 0.38},
      {"sequence": "ATTTCTTC", "PBM E-score": -0.026},
      {"sequence": "CTCCCACC", "PBM E-score": -0.0368},
      {"sequence": "CCCGTAAA", "PBM E-score": 0.381},
      {"sequence": "TATCCATA", "PBM E-score": 0.2},
      {"sequence": "AACGAGTC", "PBM E-score": 0.414},
      {"sequence": "AGCCAAAA", "PBM E-score": -0.178},
      {"sequence": "AACGATCA", "PBM E-score": 0.379},
      {"sequence": "ACCGACCG", "PBM E-score": 0.13},
      {"sequence": "CTACGACC", "PBM E-score": 0.364},
      {"sequence": "TCGCATAA", "PBM E-score": 0.383},
      {"sequence": "CGAACGAC", "PBM E-score": 0.401},
      {"sequence": "CATTTCGA", "PBM E-score": 0.0247},
      {"sequence": "GCCCCAGA", "PBM E-score": -0.09},
      {"sequence": "CCGATACA", "PBM E-score": 0.159},
      {"sequence": "ATCGTAAC", "PBM E-score": 0.372},
      {"sequence": "AATGCAGA", "PBM E-score": -0.0923},
      {"sequence": "AAGGTCAG", "PBM E-score": -0.239},
      {"sequence": "AGTGAGTC", "PBM E-score": -0.211},
      {"sequence": "AGCCACAC", "PBM E-score": -0.00233},
      {"sequence": "CAACGACC", "PBM E-score": 0.221},
      {"sequence": "TATATCAA", "PBM E-score": -0.04},
      {"sequence": "AACTCGTC", "PBM E-score": 0.0662},
      {"sequence": "CGGACGAG", "PBM E-score": -0.165},
      {"sequence": "GGTTAAAC", "PBM E-score": 0.232},
      {"sequence": "CGGAACAA", "PBM E-score": 0.0835},
      {"sequence": "GGTATAAC", "PBM E-score": 0.135},
      {"sequence": "AGACGACT", "PBM E-score": 0.0557},
      {"sequence": "GAACGGTA", "PBM E-score": 0.283},
      {"sequence": "AGACGGTG", "PBM E-score": -0.109},
      {"sequence": "GTAACCGA", "PBM E-score": 0.322},
      {"sequence": "CCCTATCA", "PBM E-score": -0.325},
      {"sequence": "TAAAATCA", "PBM E-score": 0.0046},
      {"sequence": "AGAAACGA", "PBM E-score": 0.4},
      {"sequence": "AGCGATCA", "PBM E-score": 0.11},
      {"sequence": "CGACTCTC", "PBM E-score": 0.179},
      {"sequence": "ACGAGGTC", "PBM E-score": 0.371},
      {"sequence": "AACGACCA", "PBM E-score": 0.405},
      {"sequence": "AACGAATA", "PBM E-score": 0.381},
      {"sequence": "CGGCTGCC", "PBM E-score": -0.0671},
      {"sequence": "CGTACCTA", "PBM E-score": 0.376},
      {"sequence": "CATTCGTC", "PBM E-score": 0.0696},
      {"sequence": "ACGAGGTA", "PBM E-score": 0.382},
      {"sequence": "CACTGAGA", "PBM E-score": -0.0162},
      {"sequence": "CCTAAGGA", "PBM E-score": -0.0656},
      {"sequence": "ACTTACGA", "PBM E-score": 0.382},
      {"sequence": "ACCATACC", "PBM E-score": -0.0989},
      {"sequence": "AACGACTC", "PBM E-score": 0.401},
      {"sequence": "CACTGTGC", "PBM E-score": -0.118},
      {"sequence": "ACATACGA", "PBM E-score": 0.476},
      {"sequence": "CATCTAGA", "PBM E-score": 0.0683},
      {"sequence": "AGTTCAAG", "PBM E-score": 0.129},
      {"sequence": "CGTAGTAG", "PBM E-score": 0.108},
      {"sequence": "GACGAAAC", "PBM E-score": 0.251},
      {"sequence": "CAGACTGA", "PBM E-score": -0.0971},
      {"sequence": "CGTAACGC", "PBM E-score": 0.324},
      {"sequence": "ACAGTTTC", "PBM E-score": -0.0564},
      {"sequence": "GGTACTAC", "PBM E-score": 0.0298},
      {"sequence": "GCACAAAC", "PBM E-score": 0},
      {"sequence": "GAGCGATA", "PBM E-score": 0.218},
      {"sequence": "GGCAGAGA", "PBM E-score": -0.14},
      {"sequence": "AAGATTGT", "PBM E-score": 0.00873}
    ]}
  ]
}
